# Only some compounds are listed: those with a hit (about 11% of all), similar ones and a draw of the others.
# ALDH1A1 block = qHTS Assay for Inhibitors of Aldehyde Dehydrogenase 1 (ALDH1A1) | Purified ALDH1A1, NADH fluorescence, propionaldehyde substrate | AID 1030, 2008 | Potency, µM (highest dose often 75.3 µM), for the others: at the top dose activity, negative = inhibition, usual class: inhibitors | 220,000 compounds, 7.3% hits;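 note: potency is the fitted concentration of half-maximal effect; plate controls were no enzyme wells and a reference inhibitor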
# ALOX12 inhib = qHTS Assay for Inhibitors of 12-hLO (12-human lipoxygenase) | 150,000 compounds, 0.12% hits | AID 1452, 2008 | Potency, µM (series often up to 57.1 µM), for the others: top-dose activity change, negative = inhibition, actives largely listed as inhibitors | purified 12-hLO, xylenol orange hydroperoxide absorbance | Polyunsaturated fatty acid lipoxygenase ALOX12 (Homo sapiens), P18054; active = well fitted curve in the direction sought with a large enough effect; inconclusive = small, poorly fitted or top-dose-only effect, or another doubt; inactive = no such curve, though single readings can be large; an effect the other way counts as inactive or inconclusive; note: potency is the fitted concentration of half-maximal effect; nearly all actives have a fitted effect of over 55% in size
# Target sequence (P18054 whole entry, looked up): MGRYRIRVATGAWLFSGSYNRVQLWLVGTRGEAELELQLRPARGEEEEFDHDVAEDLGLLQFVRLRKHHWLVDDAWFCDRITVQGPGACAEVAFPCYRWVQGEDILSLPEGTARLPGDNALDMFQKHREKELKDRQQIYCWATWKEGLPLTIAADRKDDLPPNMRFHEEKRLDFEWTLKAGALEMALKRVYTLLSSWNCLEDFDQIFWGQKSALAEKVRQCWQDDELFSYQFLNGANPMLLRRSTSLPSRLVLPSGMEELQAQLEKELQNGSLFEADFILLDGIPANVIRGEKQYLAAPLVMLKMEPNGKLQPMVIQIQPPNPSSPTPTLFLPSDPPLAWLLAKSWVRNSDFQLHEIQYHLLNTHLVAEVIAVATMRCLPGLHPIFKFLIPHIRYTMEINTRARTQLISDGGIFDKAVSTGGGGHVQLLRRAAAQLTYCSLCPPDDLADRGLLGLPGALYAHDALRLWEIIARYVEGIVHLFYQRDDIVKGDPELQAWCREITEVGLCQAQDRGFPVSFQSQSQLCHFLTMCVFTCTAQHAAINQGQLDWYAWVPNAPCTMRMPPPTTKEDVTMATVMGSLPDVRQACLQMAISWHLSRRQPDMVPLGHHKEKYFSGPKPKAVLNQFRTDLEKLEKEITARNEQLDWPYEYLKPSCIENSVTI
#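 Purified human 12hLO (150 nM final) was preincubated with compounds for 15 min at room temperature in 25 mM Hepes pH 7.0, 0.01% Triton X-100, then reacted with 40 uM arachidonic acid for 30 min. Hydroperoxide was detected with ferrous iron/xylenol orange.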
# IMPase cell inh = qHTS Assay for Identifying the Cell-Membrane Permeable IMPase Inhibitors | Inositol monophosphatase 1 (Rattus norvegicus), P97697 | CHO-M1 cells, IP1 accumulation, HTRF TR-FRET ratio | inhibition (IP1 accumulation), % at 46.1 µM | 120,000 tested, under 10 active; active = well fitted curve in the direction sought with a large enough effect in the signal ratio, not every such curve was filed as active; inconclusive = small, poorly fitted or top-dose-only effect, or a change in a side signal; inactive = no such curve, though single readings can be large or run the other way; the % refers to the signal ratio;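 note: cells stimulated with carbachol in lithium chloride buffer; plate controls were DMSO basal wells for no effect and reference inhibitor wells for full effect; higher means more IMPase inhibition seen as more IP1 and lower FRET ratio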
#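 Seeded CHO-M1 cells were dosed with compound at up to 46 uM, stimulated with carbachol for 30 min, then lysed in IP-One detection reagents. Higher IP1 lowers the TR-FRET signal.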
# PNC inhibitor = High Content Assay for Compounds that inhibit the Assembly of the Perinucleolar Compartment; PC3M PTB-GFP, PNC prevalence imaging, 16 h; stronger effect = lower value; activity change (PNC), negative = inhibition, % at 10 µM; 140,000 compounds, 3.1% hits;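 active = readout at or below -70, meaning at least 70% loss of cells showing the perinucleolar compartment, a nuclear body marking cancer cells; inconclusive = readout between -30 and a set limit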;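 note: plate controls were DMSO wells for no effect and camptothecin positive control wells for full effect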
#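 Read-out is percentage of cells bearing a perinucleolar compartment, from automated 20x imaging of fixed, Hoechst-stained PC3M PTB-GFP cells. Cells were seeded 4 h, then exposed 16 h to compound (23 nl of library stock) in duplicate plates.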
# HPGD inh = qHTS Assay for Inhibitors of HPGD (15-Hydroxyprostaglandin Dehydrogenase). 15-hydroxyprostaglandin dehydrogenase [NAD(+)] (Homo sapiens), P15428. purified HPGD, NADH fluorescence kinetic, PGE2 substrate. Potency, µM, inactives show at the top dose activity change, negative = inhibition, most hits filed as inhibitors. 150,000 compounds, 4.3% hits. AID 894, 2007; note: potency is the fitted concentration of half-maximal effect
#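 NADH formation kinetics: reaction with 30 uM PGE2 and 1 mM NAD+ (final), 20 nM enzyme, Tris-HCl pH 8 with Tween 20, after 15 min compound preincubation at room temperature. Fluorescence change, last versus first of five reads.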
# IMPase Li cell = qHTS Assay for Identifying the Cell-Membrane Permeable IMPase Inhibitors: Potentiation with Lithium; CHO-M1 cells, IP1 TR-FRET (IP-One), carbachol + lithium; Potency, µM (series often up to 59.4 µM), for inactives: at the top dose activity, negative = IMPase inhibition, hits mostly inhibitors; 210,000 compounds, 0.35% hits; active = well fitted curve in the direction sought with a large enough effect; inconclusive = small, poorly fitted or top-dose-only effect, or another doubt; inactive = no such curve, though single readings can be large; an effect the other way counts as inactive or inconclusive;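 note: IP1 builds up when IMPase is blocked and the TR-FRET signal falls; potency is the fitted concentration of half-maximal effect; plate controls were basal vehicle for no effect and high inhibitor control for full effect; nearly all actives have a fitted effect of over 50% in size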
#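 Steps: plate 2000 CHO-M1 cells per well and culture 16–30 h; add compound and lithium; incubate 30 min, 37C; add d2-IP1 tracer and Eu cryptate anti-IP1 antibody in lysis buffer; read after 10 min at room temperature.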
# An asterisk follows results filed as active; ? = inconclusive; . = no result given; [ ] = dose if it differs, or a comment. Unless noted, calls come from the whole dose curve; as a rule, active = well fitted inhibition curve with a large enough effect (not every such curve was filed as active); inconclusive = small, poorly fitted or top-dose-only effect, or another doubt; inactive = no such curve, though single readings can be large or run the other way. Unless noted, % is set by controls: 0 for no effect and ±100 for the full control effect.
SMILES,ALDH1A1 block,ALOX12 inhib,IMPase cell inh,PNC inhibitor,HPGD inh,IMPase Li cell
CC(C)CO/N=C1/[C@H]2O[C@@H]2[C@@H](O)[C@H]2[C@H]1CCn1c(=O)n(Cc3cc4c(cc3Cl)OCO4)c(=O)n12,1%[13.5 µM],.,.,.,.,.
CC(=O)OCC1O[C@@H](O[C@@H]2C[C@H]3C(C)(C)[C@H](OC(C)=O)CC[C@]3(C)[C@H]3CC[C@]45C[C@]4(CC[C@H]5[C@@H](C)C[C@@H](O)[C@H](O)C(C)(C)O)[C@@]32C)[C@H](O)[C@@H](O)[C@@H]1O (stereo not given in full),-6%,16%,.,-115*,-13%,20%
O=C(NC(=S)Nc1cc(S(=O)(=O)N2CCOCC2)ccc1N1CCOCC1)c1ccco1,7%,.,.,.,.,3%
O=C(c1ccccc1)N1CCN(C(=O)N2CCOCC2)CC1,-13%,-3%,0,-9,-5%,0%[38.3 µM]
COc1ccccc1CNc1ccnc(-c2ccc(N(C)C)cc2)n1,?,.,.,.,.,-1%
COc1cc(Br)c(C2CC(=O)Nc3cc4c(cc32)OCCO4)cc1OC (stereo not given),.,.,4,.,.,.
Cc1cccc(NC(=O)/C(C#N)=C\c2cc(C)n(-c3ccc(C(=O)O)cc3)c2C)c1,3.2µM*,.,.,.,.,-4%
COCCCNC(=O)/C(C#N)=C/c1cccc(NC(=O)c2ccccc2Cl)c1,14µM*,-4%,1,11,-27%,7%
COc1ccc(Cl)cc1C(=O)NNC(=S)NC(=O)c1cc(-c2ccccc2)nc2ccccc12,32µM*,3%,7,53,?,-5%[38.3 µM]
O=C(CSc1ccc2c(c1)OCCO2)Nc1ccc(Br)cc1,7.1µM*,-12%,2,?,.,.
COc1ccc(C(=O)Nc2cc(C(=O)c3ccccc3)c(C)oc2=O)cc1,20µM*,?,8,-6,-11%,-2%[38.3 µM]
CC1=NN(c2ccc(N)cc2)C(=O)C1,?,-6%,-1,34,-2%,35%[38.3 µM]
O=P(c1ccccc1)(c1ccccc1)c1nc(-c2ccc(Cl)cc2)oc1N1CCOCC1,?,.,.,.,.,0%
Cc1ccc(N2NC(=O)/C(=C\c3cc4c(cc3[N+](=O)[O-])OCO4)C2=O)cc1C,18µM*,-25%,.,30,4µM*,19%
O=C1c2ccccc2C(=O)N1OCc1ccccc1[N+](=O)[O-],25µM*,.,.,.,.,5%
O=S(=O)(c1ccccc1)c1nc(-c2ccc(F)cc2)oc1N1CCOCC1,.,.,8,.,.,.
COC(=O)[C@@]1(Cc2ccccc2)[C@H]2c3cc(C(=O)N(C)C)n(C[C@H](O)CO)c3C[C@H]2CN1C(=O)c1ccccc1,-2%,4%,.,.,-7%,-13%
Cn1c(CSCCOc2ccccc2)n[nH]c1=S,-8%,.,.,.,.,.
Cc1ccc(-n2cc(CN(C)CCc3cn[nH]c3)c(-c3cccc(C)c3)n2)cc1,-8%,.,.,.,.,5%
COc1ncc2nc(-c3cc(F)cc(F)c3)c(=O)n(CCC#N)c2n1,?,4%,.,.,?,-6%
Cc1ccc(NNC(=S)Nc2ccc(C(C)C)cc2)c(C)c1,22µM*,?,-11,-1,?,20%
Cc1ccc(C(=O)Nc2ccc3oc(-c4cc(Br)ccc4Cl)nc3c2)cc1,.,.,-10,.,.,.
Cc1noc(NS(=O)(=O)c2ccc(NC(=O)COc3ccccc3Br)cc2)c1C,.,.,-6,.,.,.
C=CCNC(=O)c1ccc(C)cc1Cl,7%,7%,5,11,4µM*,-12%[38.3 µM]
Cc1nc2ncnn2c(N2CCN(C(=O)Cc3cccs3)CC2)c1C,7.9µM*,-14%,20,-15,-23%,4%[38.3 µM]
SMILES,ALDH1A1 block,ALOX12 inhib,IMPase cell inh,PNC inhibitor,HPGD inh,IMPase Li cell
CCOc1ccc(OCC)c(C2C(C#N)=C(N)N(c3cccnc3)C3=C2C(=O)CC(C)(C)C3)c1 (stereo not given),3.5µM*,-3%,0,-17,-20%,15%[38.3 µM]
N#CCc1ccc(NC(=O)/C=C/c2ccc([N+](=O)[O-])o2)cc1,20µM*,.,.,.,.,17%
O=C(O)/C=C\C(=O)Nc1ccc(N2CCN(c3ccc(Cl)cc3)CC2)cc1,11µM*,.,.,.,.,6%
CCC(C)NC(=O)CSc1nnc(-c2ccc(C(C)(C)C)cc2)n1C (stereo not given),-4%,0%,6,-11,-4%,-2%[38.3 µM]
CCOC(=O)CC1C(=O)NCCN1C(=O)c1cc2c(=O)n3cccc(C)c3nc2s1 (stereo not given),?,0%,-3,22,?,-19%[38.3 µM]
CN(C)c1ccc(N=c2sc3ccccc3n2C)cc1,2µM*,-6%,15,28,-28%,47%[38.3 µM]
CCCCS(=O)(=O)c1sc2nc(C)cc(C)c2c1N,-4%,-2%,2,-26,2.8µM*,0%[38.3 µM]
Cc1cc(NC(=O)CSc2ccc3nnc(-c4cccs4)n3n2)no1,1%,-2%,-3,-106*,-13%,-6%[38.3 µM]
CCOC(=O)CSc1nc2cc(C(=O)NCC3CCCO3)ccc2c(=O)n1Cc1ccco1 (stereo not given),?,-2%,7,-88*,-25%,3%[38.3 µM]
CCOC(=O)CSc1nnc(CSc2nc3sc4c(c3c(=O)[nH]2)CCCC4)n1-c1ccccc1,0%,7%,3,67,14µM*,-5%[38.3 µM]
COc1ccccc1NC(=O)C(C)Sc1nnnn1C (stereo not given),8.9µM*,-3%,2,-20,-4%,-1%[38.3 µM]
Cc1ccccc1C(=O)NCc1nnc(SCC(=O)N2c3ccccc3Sc3ccccc32)n1C,25µM*,-2%,5,0,-5%,19%[38.3 µM]
COc1ccc(CNC(=O)COC(=O)CC2CCCC2)cc1,7.9µM*,-4%,.,-22,-12%,-8%
C=CCOC(=O)N[C@H](/C(C(=O)OC)=C(\C)NCc1ccccc1)c1ccc(C)cc1,-2%,.,.,.,-13%,19%
CCOC(=O)c1c(-c2ccccc2Cl)csc1NC(=O)CSc1nc(C)cc(=O)[nH]1,8%,-2%,.,41,14µM*,2%
Cc1cccc(N=Cc2cc3c(cc2[N+](=O)[O-])OCO3)c1,?,?,7,-8,-20%,-24%[38.3 µM]
O=C(Cc1cccs1)Nc1ccc(S(=O)(=O)N2CCCC2)cc1,13µM*,.,.,.,.,7%
FC(F)(F)c1cccc(N2CCC(N=CN3CCCCCC3)=N2)c1,4%,.,.,.,.,14%
COc1ccc(CCNC(=O)CN(c2ccccc2)S(=O)(=O)N(C)C)cc1OC,.,.,8,.,.,.
Cc1ccccc1C(=O)Nc1cccc(C(=O)N/N=C/c2cc(Cl)cc([N+](=O)[O-])c2O)c1,1.3µM*,.,.,.,.,-8%
CC(C)OC(=O)c1cc2c(OC[C@@H](O)CNC(C)(C)C)cccc2[nH]1,?,-1%,1,.,-26%,4%
